# Source: PubChem
# IL1B secr inh: inhibitors of inflammasome signaling (IL-1 beta secretion); THP-1 LPS/ATP IL-1B secretion, AlphaLISA, 16 h; hits give low values; activity change, % at 57.5 µM; hit rate 4.7% among 360,000; AID 743279; in the data active means activity change below about -50%; inconclusive means mostly about -30% to -49%
#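 Secreted IL-1B measured by AlphaLISA bead assay after 16 h compound exposure of THP-1 cells; compounds (final up to 57.5 uM) added 1 h before LPS (250 ng/mL) and ATP (1.25 mM) stimulation; lower signal means less secretion.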
# DT40 TDP1 no CPT: qHTS for Inhibitors of human tyrosyl-DNA phosphodiesterase 1 (TDP1): qHTS in cells in absence of CPT. hit rate 15% among 420,000. DT40 Tdp1-/- hTDP1 cells, no CPT, ATP luminescence, 48 h. Potency, µM (titrated, usually from 46.2 µM), without a hit: at the top dose activity change, negative = growth inhibition, usual class: inhibitors; further: potency means the concentration at half of the fitted maximal effect; nearly all actives have a fitted effect of over 55% in size
#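 Stably hTDP1-transfected Tdp1-null chicken DT40 cells were treated with library compounds minus camptothecin and grown for at least 48 hr at 37 °C, after which cellular ATP was quantified by luminescence.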
# Gal4-VP16 FLuc: Gal4-VP16 reporter inhibition counter-screen; Drosophila S2 Gal4-VP16 UAS-luciferase, luminescence, 20 h; Potency, µM (highest dose often 53.6 µM), inactives show at the top dose activity, negative = inhibition, actives largely listed as inhibitors; hit rate 3.5% among 310,000;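 further: Gal4-VP16 expression switched on by copper sulfate through the metallothionein promoter; potency means the concentration at half of the fitted maximal effect; nearly all actives have a fitted effect of over 50% in size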
# LDHA inh: inhibitors of human lactate dehydrogenase A; P00338; purified LDHA, NADH/diaphorase-resazurin fluorescence; hits give low values; activity change, % (values are at about 110 or 230 µM); hit rate 0.15% among 480,000; AID 1347041; in the data active means activity change below about -30%; inconclusive means mostly about -25% to -30%;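 further: plate controls were DMSO wells for no effect and wells without enzyme for full effect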
#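 Human LDH5 at 2 nM final in Tris HCl pH 7.4 with 0.06 mM NADH and 0.2 mM pyruvate, reacted 5 minutes at room temperature. Remaining NADH coupled via diaphorase/resazurin; resorufin fluorescence read at 0 and 20 minutes, normalized to enzyme-free and DMSO wells.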
# RORg inh: ROR gamma (mouse) transcription inhibition. P51450. Drosophila S2 Gal4-RORgamma UAS-luciferase reporter, 20 h. Potency, µM (titrated, usually from 53.6 µM), without a hit: top-dose activity change, negative = inhibition, actives largely listed as inhibitors. hit rate 5.4% among 310,000. AID 2551; further: potency means the concentration at half of the fitted maximal effect; nearly all actives have a fitted effect of over 60% in size
# Target sequence (P51450 whole entry, looked up, the tested form may be a part): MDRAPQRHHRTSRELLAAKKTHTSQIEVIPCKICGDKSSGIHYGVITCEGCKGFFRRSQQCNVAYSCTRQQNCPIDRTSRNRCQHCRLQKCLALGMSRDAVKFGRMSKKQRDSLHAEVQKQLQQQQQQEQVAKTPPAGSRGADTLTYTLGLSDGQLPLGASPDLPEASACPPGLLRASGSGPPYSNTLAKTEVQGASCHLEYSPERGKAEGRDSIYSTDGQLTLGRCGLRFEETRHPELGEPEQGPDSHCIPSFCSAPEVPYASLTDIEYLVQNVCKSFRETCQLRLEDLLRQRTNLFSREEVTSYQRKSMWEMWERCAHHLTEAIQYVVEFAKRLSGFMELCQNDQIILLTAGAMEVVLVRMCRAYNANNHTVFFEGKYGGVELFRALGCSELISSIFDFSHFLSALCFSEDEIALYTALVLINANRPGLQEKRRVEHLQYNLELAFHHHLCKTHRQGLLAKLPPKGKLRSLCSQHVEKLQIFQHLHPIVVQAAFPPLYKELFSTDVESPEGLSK
#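 Drosophila S2 cells stably expressing Gal4-DBD/mouse RORγ fusion under metallothionein promoter plus UAS-luciferase; compound 1 h, then 700 uM CuSO4 induction for 20 h at ambient temperature; inhibition read as reduced luminescence.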
# TDP1 cell CPT: growth inhibition of DT40 Tdp1-/-;hTDP1 cells with camptothecin (screen for TDP1 inhibitors); AID 686979; hit rate 12% among 420,000; chicken DT40 Tdp1-/-;hTDP1 cells + 20 nM CPT, ATP luminescence, 48 h; Potency, µM (titrated, usually from 46.2 µM), for the others: at the highest dose activity change, negative = growth inhibition, most hits filed as inhibitors; further: potency means the concentration at half of the fitted maximal effect; nearly all actives have a fitted effect of over 55% in size
#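 Cell growth measured by CellTiter-Glo luminescence after a minimum 48 h, 37 C compound exposure with 20 nM CPT in Tdp1-knockout DT40 cells stably expressing hTDP1, seeded 400/well; qHTS titration format.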
# * = called active by the depositor; ? = inconclusive; nt = no result shown; ! = not active in a repeat. Most compounds without a hit are left out; they make up all but 18% or so of the library. Unless noted, the call rests on the fitted dose curve; in most records, active means well fitted curve in the direction sought with a large enough effect; inconclusive means small, poorly fitted or top-dose-only effect, or another doubt; inactive means no such curve, though single readings can be large; an effect the other way counts as inactive or inconclusive. Unless noted, on the % scale 0 is the no-effect control and ±100 the full control effect.
SMILES,IL1B secr inh,DT40 TDP1 no CPT,Gal4-VP16 FLuc,LDHA inh,RORg inh,TDP1 cell CPT
CCOC(=O)c1[nH]c2ccc(C)cc2c1NC(=O)c1ccccc1F,nt,nt,nt,-12.9,nt,nt
COc1cccc(CNc2ncnc3onc(C)c23)c1,nt,9.2µM*,nt,-11.3,nt,13µM*
CCN(CC)S(=O)(=O)c1ccc(Cl)c(NC(=S)NC(=O)C2CCCC2)c1,?,18.4µM*,nt,-8.2,nt,23.1µM*
OC[C@@H]1CN(Cc2ccc3c(c2)OCO3)C[C@H](n2cnc3c(NC4CCCC4)ncnc32)O1,-71.9*,?,nt,8.6,nt,?
CN1CCc2c(OCC(=O)N3N=C(c4cccs4)CC3c3ccc(F)cc3)cccc2C1=O (stereo not given),-66.9*,29.1µM*,0.8%,2.3,-37.1%,11.6µM*
COc1cccc(NC(=O)C2(C)CCN2C(=O)Cc2ccc(C(C)C)cc2)c1 (stereo not given),19.8,?,nt,2.8,nt,18.4µM*
O=C1c2ccccc2C(=O)c2c1cccc2N1CCCC1,-29.4,8.2µM*,?,32.1,11.2µM*,?
CCCC(=O)N1CCc2cc(OC)c(OC)cc2C1COc1ccccc1OC (stereo not given),-0.1,18.4µM*!,-10.9%,0.3,35.2%,?
O=C(N/N=C/c1ccc(O)c2ncccc12)c1cccc(Br)c1,120.7,4.61µM*,?,16.2,15.8µM*,3.66µM*
Cc1ccc(OCc2cc(C(=O)NC(C)Cc3cnccn3)no2)cc1C (stereo not given),6.7,?,0.3%,-5.7,7.8%,?
O=C(NC(C1CC1)C1CC1)c1cc(F)c(Cl)cc1Cl,nt,nt,nt,-0.1,nt,nt
COc1ccc(-c2noc(CSc3nnc(CCc4ccccc4)n3-c3ccccc3)n2)cc1OC,-9.8,16.4µM*,-6.8%,-4.2,-1.3%,14.6µM*
COc1ccc(-n2nnnc2-c2cnc(N3CCCC3)nc2C(F)(F)F)cc1,-55.5*,9.2µM*,?,-2.4,?,8.2µM*
Cc1nn(C)c2c1c(-c1ccccc1)cc(=O)n2Cc1ccccc1F,nt,-25.4%,nt,2.6,nt,?
COc1cc(NC(=O)c2cc3c(CO)cnc(C)c3oc2=Nc2cccc(C(N)=O)c2)cc(OC)c1,-6.2,?,-1.1%,-1.3,0.6%,-27.0%
Cn1cnc2c(=O)oc3ccc(S(=O)(=O)N4CCN(c5ccccc5F)CC4)cc3c21,nt,-23.4%,nt,-12.8,nt,-9.4%
Cc1cccc(NS(=O)(=O)c2ccc3c(c2)[C@H]2C=CC[C@H]2[C@@H](c2ccc(F)cc2)N3)c1,nt,10.3µM*,nt,4.0,nt,10.3µM*
O=C(Nc1cccc(F)c1)c1nc2ccccc2nc1N1CCCCC1,nt,nt,nt,0.4,nt,nt
CN(C)c1ccc(/C=N\Nc2nc(-c3ccccc3)cc(=O)[nH]2)cc1,-15.0,-21.5%,-12.8%,0.0,-37.7%,-26.6%
CCCCCC/C(=N\NC(N)=O)c1ccccc1,nt,nt,nt,2.5,nt,nt
CC1=NS(=O)(=O)NC(C)=C1CCC(=O)Nc1ccc(C)c(C)c1,nt,nt,nt,-13.2,nt,nt
C/C(=C\C(=S)Nc1ccccc1)Nc1cccc2ccccc12,-7.1,23.1µM*,?,20.4,15.8µM*,?
Cc1c(Cc2ccccc2)c(=O)oc2c(C)c(OCC(=O)NC(C)C)ccc12,nt,nt,nt,2.2,nt,nt
COC(=O)c1c(NC(=O)CCc2ccc(C)o2)sc(C)c1C,19.4,?,12.6µM*,-1.0,?,?
CCOC(=O)c1c(C)oc2c1c(C=NC1CCS(=O)(=O)C1)c(O)c1ccccc12 (stereo not given),0.0,20.6µM*,-0.6%,22.8,-16.5%,23.1µM*
SMILES,IL1B secr inh,DT40 TDP1 no CPT,Gal4-VP16 FLuc,LDHA inh,RORg inh,TDP1 cell CPT
O=C(OCC(=O)N1CCCCCC1)c1ccc(S(=O)(=O)NCc2ccco2)cc1,nt,nt,nt,1.9,nt,nt
Cc1cccc(C(=O)Oc2ccc(/C=N/NC(=O)c3ccccc3O)cc2)c1,-26.3,?,3.55µM*,-3.4,3.55µM*,-5.0%
CCc1nc2c(cnn2-c2ccc(Cl)cc2)c(=O)n1-c1ccc(C)cc1,nt,nt,nt,4.5,nt,nt
Cc1cccc(C(=O)NN/C=C/C(=O)c2ccccc2)c1,69.7,25.9µM*,5.01µM*,-0.3,6.31µM*,?
CC(C)NC(=O)c1ccccc1Br,nt,nt,nt,1.6,nt,nt
Cc1cc(C)c(S(=O)(=O)N2CCN(C(=O)c3ccc4c(c3)OCO4)CC2)c(C)c1,-60.0*,?,-3.6%,0.9,?,-20.4%
COCCNS(=O)(=O)c1cc(-c2nn(C)c(=O)c3ccccc23)ccc1C,24.3,?,6.5%,-4.2,-19.8%,3.7%
CCOC(=O)C1=C(C)N(CCCC(=O)O)C(=O)NC1c1ccc(Cl)cc1 (stereo not given),-6.4,-4.3%,8.4%,-12.1,12.4%,0.4%
CCOC(=O)Nc1ccc2c(CN3CCN(S(=O)(=O)c4ccccc4)CC3)cc(=O)oc2c1,-13.2,?,-4.6%,-10.1,?,13µM*
O=[N+]([O-])c1ccccc1/C=C/C=N/n1c(-c2ccccc2F)n[nH]c1=S,7.2,-16.5%,-3.5%,-4.3,14.1µM*,16.5%
CCOC(=O)N1CCN(C(=O)c2ccc3c(=O)n(-c4ccc(OC)cc4)c(=S)[nH]c3c2)CC1,5.3,-22.7%,-9.8%,0.3,6.6%,?
Oc1ccccc1C=Nc1ccc(Cl)cc1C(F)(F)F,nt,nt,nt,-4.3,nt,nt
O=C(c1c(F)cccc1F)N(Cc1cccc2[nH]ccc12)C1CC1,nt,nt,nt,7.5,nt,nt
N#C/C(=N/Nc1ccc(OC(F)(F)F)cc1)C(N)=S,-63.7*,1.64µM*,4.47µM*,-4.8,4.47µM*,2.31µM*
